From PubChem BioAssay (EPA / NIEHS)
“And” between values parts separate entries of the source, which are not always exact repeats. Equal values may be shown once. The source holds several records for some structures; these can differ, active in one and inactive in another. The source made the active and inactive calls. The calls were made as follows: active = hit-call score of the fitted dose curve at least 0.9, where 1 is the maximum; inactive = score below 0.9.

Legend:
[1] = ATG_E_Box_CIS: Attagene CIS-FACTORIAL HepG2 Assay for human Enhancer Box (E-box) (AID 2282936); conditions: HepG2 E-box cis-reporter transcription, actives raise or lower the signal
Summary of the method: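 DMSO served as negative control and baseline for bidirectional fitting. Human hepatoma HepG2 cells, transiently transfected with cis-reporter constructs, were dosed 24 h; reporter mRNA read by RT-PCR and capillary electrophoresis.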

[2] = ATG_M_61_CIS: Attagene CIS-FACTORIAL HepG2 Assay for M61 Transcription Factor (Internal Marker) (AID 2282937); conditions: HepG2 Attagene CIS-FACTORIAL M61 internal marker reporter; actives raise or lower the signal
Summary of the method: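 Background-control endpoint: HepG2 cells with cis-regulated reporter constructs, 24 h exposure, reporter mRNA detected via fluorescent primer extension and capillary electrophoresis; values from bidirectional fitting with DMSO baseline.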

[3] = ATG_M_19_CIS: Attagene CIS-FACTORIAL HepG2 Assay for M19 Transcription Factor (Internal Marker) (AID 2282939); conditions: HepG2 Attagene CIS-FACTORIAL M19 internal marker reporter; actives raise or lower the signal
Summary of the method: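 Transfect HepG2 with MRTU reporter library → dose chemical, 24 h → isolate total RNA, reverse-transcribe with oligo(dT) → PCR, 6-FAM label, HpaI cut (2 h, 37 C) → capillary electrophoresis. Bidirectional fit vs DMSO.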

[4] = ATG_ERE_CIS: Attagene CIS-FACTORIAL HepG2 Assay for Estrogen Response Element (ERE) (AID 2282940); conditions: HepG2 ERE cis-reporter, Attagene RNA transcript; actives raise or lower the signal
Summary of the method: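 Transient MRTU transfection of human HepG2; cis-element promoters; 24 h dosing; total RNA → RT (oligo dT) → PCR → 6-FAM primer extension → HpaI digest → CE fluorescence. Bidirectional fit, DMSO baseline.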

[5] = ATG_Ets_CIS: Attagene CIS-FACTORIAL HepG2 Assay for human Erythroblast Transformation Specific (ETS) (AID 2282941); conditions: HepG2 ETS cis-reporter transcription, actives raise or lower the signal
Summary of the method: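 HepG2 cells transiently transfected with cis-promoter reporter transcription units were dosed for 24 h; reporter mRNA was measured by RT-PCR, 6-FAM primer extension, HpaI digestion and capillary electrophoresis, with bidirectional fitting against DMSO baseline.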

[6] = target: Hepatocyte nuclear factor 3-beta (Homo sapiens) (UniProt Q9Y261); test: ATG_FoxA2_CIS: Attagene CIS-FACTORIAL HepG2 Assay for human Forkhead box A2 (FOXA2) (AID 2282942); conditions: HepG2 cis-reporter transcription factor activity, 24 h; actives raise or lower the signal
Summary of the method: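 Measured: reporter mRNA induction or loss in HepG2 transiently carrying multiple cis-regulated reporter units, 24 h after dosing. Quantified by RT-PCR plus capillary electrophoresis, normalised to DMSO.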

[7] = ATG_FoxO_CIS: Attagene CIS-FACTORIAL HepG2 Assay for human Forkhead box O (FoxO) (AID 2282943); conditions: HepG2 Attagene cis-reporter, FoxO element, mRNA; actives raise or lower the signal
Summary of the method: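 HepG2, transient MRTU transfection (cis element, endogenous TFs). Dose 24 h. TriZol RNA → oligo(dT) RT → PCR → 6-FAM primer extension → HpaI cut → CE. Gain/loss vs DMSO.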

[8] = ATG_GATA_CIS: Attagene CIS-FACTORIAL HepG2 Assay for human GATA Binding Protein (AID 2282944); conditions: HepG2 GATA cis-element reporter, Attagene multiplex mRNA; actives raise or lower the signal
Summary of the method: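 Transient MRTU transfection, HepG2, 24 h compound exposure. Total RNA → oligo(dT) RT → PCR → 6-FAM primer extension → HpaI cut → CE. Bidirectional fit vs DMSO.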

[9] = ATG_GLI_CIS: Attagene CIS-FACTORIAL HepG2 Assay for human Zinc Finger Protein GLI1 (AID 2282945); conditions: HepG2, Attagene cis-factorial reporter mRNA, GLI element; actives raise or lower the signal
Summary of the method: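 Bidirectional curve fits relative to DMSO, using reporter mRNA levels from RT-PCR plus capillary electrophoresis. Cells were HepG2 transiently carrying cis-regulated reporter constructs, harvested 24 h after dosing.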

[10] = target: Bile acid receptor (Homo sapiens) (UniProt Q96RI1); test: ATG_IR1_CIS: Attagene CIS-FACTORIAL HepG2 Assay for human Nuclear Receptor Subfamily 1 Group H Member 4 (NR1H4), IR1 submotif (AID 2282946); conditions: IR1 reporter transcription, actives raise or lower the signal
Summary of the method: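 Cells (human HepG2) carry transiently transfected cis-promoter reporter transcription units. Compounds are incubated 24 h, total RNA is reverse-transcribed and amplified, and labelled fragments are resolved by capillary electrophoresis. Curves use DMSO as baseline.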

[11] = ATG_GRE_CIS: Attagene CIS-FACTORIAL HepG2 Assay for human Glucocorticoid Response Elements (GRE) (AID 2282947); conditions: HepG2 GRE cis-reporter, Attagene multiplex mRNA; actives raise or lower the signal
Summary of the method: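 Assay uses human hepatoma HepG2 cells transfected with cis-promoter reporter units, exposed 24 h. mRNA from reporters detected by RT-PCR plus capillary electrophoresis; DMSO serves as negative control and baseline.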

[12] = ATG_ISRE_CIS: Attagene CIS-FACTORIAL HepG2 Assay for human Interferon Regulatory Factor 1 (IRF1) binding to an Interferon-Stimulated Response Element (ISRE) (AID 2282948); conditions: HepG2 ISRE cis-reporter (Attagene), mRNA transcription readout; actives raise or lower the signal
Summary of the method: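 HepG2 cells transiently transfected with multiplexed cis-promoter reporter units; after 24 h compound exposure, reporter mRNA quantified by RT-PCR, FAM labelling, HpaI digestion and capillary electrophoresis. Bidirectional fit versus DMSO baseline.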

[13] = ATG_M_32_CIS: Attagene CIS-FACTORIAL HepG2 Assay for M32 Transcription Factor (Internal Marker) (AID 2282949); conditions: HepG2 Attagene cis-factorial M32 reporter, mRNA; actives raise or lower the signal;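 also: background control marker of the multiplexed CIS panel rather than a real target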
Summary of the method: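 Following 24 h chemical exposure of HepG2 cells transiently expressing cis-promoter reporter constructs, reporter transcript levels were determined by RT-PCR with fluorescent labelling and capillary electrophoresis, then fitted bidirectionally against DMSO.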

[14] = ATG_M_06_CIS: Attagene CIS-FACTORIAL HepG2 Assay for M06 Transcription Factor (Internal Marker) (AID 2282950); conditions: HepG2 Attagene CIS-FACTORIAL M06 internal marker reporter; actives raise or lower the signal
Summary of the method: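 Read-out is fluorescence of labelled reporter cDNA fragments resolved by capillary electrophoresis after RT-PCR. Cells: HepG2 carrying transfected cis-promoter reporter units, treated 24 h. Gain or loss of signal fitted relative to DMSO.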

[15] = target: Hypoxia-inducible factor 1-alpha (Homo sapiens) (UniProt Q16665); test: ATG_HIF1a_CIS: Attagene CIS-FACTORIAL HepG2 Assay for human Hypoxia Inducible Factor 1 (HIF1A) (AID 2282951); conditions: HepG2 Attagene cis-factorial HIF1a reporter transcription; actives raise or lower the signal
Summary of the method: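 Dosed 24 h, transfected HepG2 cells yielded total RNA whose reporter transcripts were RT-PCR-amplified and sized by capillary electrophoresis using fluorescent labelling; DMSO defined baseline, with gain and loss of signal both fitted.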

[16] = target: Hepatocyte nuclear factor 6 (Homo sapiens) (UniProt Q9UBC0); test: ATG_HNF6_CIS: Attagene CIS-FACTORIAL HepG2 Assay for human Hepatocyte Nuclear Factor 6 (HNF6) (AID 2282952); conditions: HepG2 Attagene cis-factorial HNF6 reporter transcription; actives raise or lower the signal
Summary of the method: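 HepG2, transient MRTU transfection (cis promoters); 24 h chemical exposure; total RNA → oligo(dT) RT → PCR → 6-FAM labelling → HpaI cut → CE; bidirectional fit vs DMSO.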

[17] = target: Heat shock factor protein 1 (Homo sapiens) (UniProt Q00613); test: ATG_HSE_CIS: Attagene CIS-FACTORIAL HepG2 Assay for human Heat Shock Transcription Factor 1 (HSE) (AID 2282953); conditions: HepG2 HSE cis-reporter, Attagene RNA transcription; actives raise or lower the signal
Summary of the method: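 HepG2, transient MRTU transfection, cis-promoter reporters (endogenous TF activity). 24 h compound. RNA → oligo(dT) RT → PCR → 6-FAM primer extension → HpaI cut → CE. Bidirectional fit vs DMSO.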

[18] = ATG_MRE_CIS: Attagene CIS-FACTORIAL HepG2 Assay for human Metal Responsive Element (MRE) (AID 2282954); conditions: HepG2 MRE cis-reporter transcription, Attagene multiplex; actives raise or lower the signal
Summary of the method: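 After a 24 h chemical exposure, transiently transfected HepG2 cells yield RNA whose reporter sequences are amplified, FAM-labelled and sized by capillary electrophoresis. Curves are fitted bidirectionally relative to DMSO.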

[19] = ATG_PBREM_CIS: Attagene CIS-FACTORIAL HepG2 Assay for human Phenobarbital-responsive Enhancer Module (PBREM) (AID 2282955); conditions: HepG2 PBREM cis-reporter, Attagene multiplexed transcription; actives raise or lower the signal
Summary of the method: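 Transfected liver-derived HepG2 cells exposed 24 h; PBREM reporter transcript quantified via RT-PCR and capillary electrophoresis, with activity in either direction referenced to DMSO.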

[20] = ATG_EGR_CIS: Attagene CIS-FACTORIAL HepG2 Assay for human Early Growth Response 1 (EGR1) (AID 2282938); conditions: HepG2 Attagene CIS-FACTORIAL EGR reporter mRNA; actives raise or lower the signal
Summary of the method: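 Endpoint derived by bidirectional fitting versus DMSO vehicle. Method: cis-promoter reporter units transfected into HepG2, 24 h dosing, RNA isolation, RT-PCR with 6-FAM primer extension and HpaI digestion, then capillary electrophoresis fluorescence detection.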

Measured: AC50

Hypoxia-inducible factor 1-alpha (Homo sapiens), sequence (Q16665 whole entry, looked up): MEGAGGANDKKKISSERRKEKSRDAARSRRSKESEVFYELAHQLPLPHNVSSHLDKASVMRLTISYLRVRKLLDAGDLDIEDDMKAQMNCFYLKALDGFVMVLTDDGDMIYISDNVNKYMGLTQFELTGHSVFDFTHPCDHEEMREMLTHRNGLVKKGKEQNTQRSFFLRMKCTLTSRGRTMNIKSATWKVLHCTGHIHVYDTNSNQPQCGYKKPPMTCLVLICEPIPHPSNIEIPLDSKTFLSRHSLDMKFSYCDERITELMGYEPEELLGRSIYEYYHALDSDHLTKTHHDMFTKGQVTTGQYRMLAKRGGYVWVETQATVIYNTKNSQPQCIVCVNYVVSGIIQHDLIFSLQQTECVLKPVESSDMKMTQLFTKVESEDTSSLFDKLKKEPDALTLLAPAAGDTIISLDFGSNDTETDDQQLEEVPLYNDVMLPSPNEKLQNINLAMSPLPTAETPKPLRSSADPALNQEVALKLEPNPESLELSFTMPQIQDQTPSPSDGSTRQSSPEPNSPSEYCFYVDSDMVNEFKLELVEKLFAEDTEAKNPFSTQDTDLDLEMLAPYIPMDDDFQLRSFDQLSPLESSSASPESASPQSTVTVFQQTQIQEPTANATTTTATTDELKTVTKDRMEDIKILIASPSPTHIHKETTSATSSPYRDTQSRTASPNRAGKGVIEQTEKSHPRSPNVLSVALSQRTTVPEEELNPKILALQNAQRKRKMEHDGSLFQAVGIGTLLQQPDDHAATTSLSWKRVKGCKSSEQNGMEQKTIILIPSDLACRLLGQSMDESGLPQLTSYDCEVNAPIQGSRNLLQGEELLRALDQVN
Hepatocyte nuclear factor 3-beta (Homo sapiens), sequence (Q9Y261 whole entry, looked up): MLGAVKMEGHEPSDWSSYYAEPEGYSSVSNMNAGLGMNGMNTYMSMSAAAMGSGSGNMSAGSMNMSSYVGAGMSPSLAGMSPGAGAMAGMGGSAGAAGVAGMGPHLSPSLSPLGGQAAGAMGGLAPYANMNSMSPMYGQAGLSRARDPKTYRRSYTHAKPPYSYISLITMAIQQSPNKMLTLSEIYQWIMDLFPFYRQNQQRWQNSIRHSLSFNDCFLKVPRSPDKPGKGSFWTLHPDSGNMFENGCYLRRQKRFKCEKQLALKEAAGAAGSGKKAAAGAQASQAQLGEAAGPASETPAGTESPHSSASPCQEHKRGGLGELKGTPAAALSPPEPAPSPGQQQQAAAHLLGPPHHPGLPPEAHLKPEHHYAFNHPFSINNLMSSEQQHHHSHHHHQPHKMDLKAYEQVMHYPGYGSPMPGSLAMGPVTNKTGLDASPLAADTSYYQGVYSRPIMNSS
Hepatocyte nuclear factor 6 (Homo sapiens), sequence (Q9UBC0 whole entry, looked up): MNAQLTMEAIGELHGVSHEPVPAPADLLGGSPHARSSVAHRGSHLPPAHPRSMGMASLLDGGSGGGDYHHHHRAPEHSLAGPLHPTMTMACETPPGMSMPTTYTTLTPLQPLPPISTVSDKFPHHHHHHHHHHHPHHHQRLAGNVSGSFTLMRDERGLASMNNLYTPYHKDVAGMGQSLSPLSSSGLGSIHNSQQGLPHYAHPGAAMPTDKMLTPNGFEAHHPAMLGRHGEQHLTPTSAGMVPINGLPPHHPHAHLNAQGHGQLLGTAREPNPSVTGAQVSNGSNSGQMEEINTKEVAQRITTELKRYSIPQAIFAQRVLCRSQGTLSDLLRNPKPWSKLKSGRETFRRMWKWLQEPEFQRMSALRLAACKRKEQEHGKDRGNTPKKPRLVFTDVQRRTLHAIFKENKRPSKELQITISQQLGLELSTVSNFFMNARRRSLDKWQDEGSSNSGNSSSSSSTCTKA
Bile acid receptor (Homo sapiens), sequence (Q96RI1 whole entry, looked up, the tested form may be a part): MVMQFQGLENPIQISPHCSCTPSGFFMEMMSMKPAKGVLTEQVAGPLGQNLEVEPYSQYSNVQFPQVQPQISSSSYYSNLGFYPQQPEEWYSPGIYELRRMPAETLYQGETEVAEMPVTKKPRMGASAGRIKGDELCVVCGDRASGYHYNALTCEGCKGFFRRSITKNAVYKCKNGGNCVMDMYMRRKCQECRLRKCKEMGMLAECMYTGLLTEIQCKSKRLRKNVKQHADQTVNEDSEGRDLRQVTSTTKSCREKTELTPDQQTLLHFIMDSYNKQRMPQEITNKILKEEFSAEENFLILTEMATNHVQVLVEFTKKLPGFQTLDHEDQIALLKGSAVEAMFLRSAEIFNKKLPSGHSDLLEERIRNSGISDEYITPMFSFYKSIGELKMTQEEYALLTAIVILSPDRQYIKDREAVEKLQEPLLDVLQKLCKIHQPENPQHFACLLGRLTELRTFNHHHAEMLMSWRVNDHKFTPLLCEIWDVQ
Heat shock factor protein 1 (Homo sapiens), sequence (Q00613 whole entry, looked up): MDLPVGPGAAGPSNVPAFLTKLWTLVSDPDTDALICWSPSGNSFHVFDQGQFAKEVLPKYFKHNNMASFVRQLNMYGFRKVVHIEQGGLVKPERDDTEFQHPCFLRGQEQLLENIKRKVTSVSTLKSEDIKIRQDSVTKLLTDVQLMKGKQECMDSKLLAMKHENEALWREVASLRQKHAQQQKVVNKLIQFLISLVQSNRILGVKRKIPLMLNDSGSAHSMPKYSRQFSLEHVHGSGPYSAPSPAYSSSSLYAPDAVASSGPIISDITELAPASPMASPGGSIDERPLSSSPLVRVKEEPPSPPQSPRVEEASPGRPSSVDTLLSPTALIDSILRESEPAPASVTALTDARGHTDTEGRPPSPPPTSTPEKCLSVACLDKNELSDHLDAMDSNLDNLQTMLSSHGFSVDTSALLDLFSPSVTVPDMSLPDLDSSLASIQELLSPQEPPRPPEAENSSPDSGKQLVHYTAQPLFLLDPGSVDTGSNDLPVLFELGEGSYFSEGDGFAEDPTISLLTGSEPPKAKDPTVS

CCO[Si](CCCNC(N)=O)(OCC)OCC
active: [15] 6.4 µM
not listed: [20]
inactive: all other assays above

Cc1ccc(C(C)C)cc1
not listed: [20]
inactive: all other assays above

CCCCOC(=O)CC(CC(=O)OCCCC)(OC(C)=O)C(=O)OCCCC
inactive: [1] | [2] | [20] | [3] | [5] | [6] | [7] | [9] | [10] | [11] | [13] | [14] | [15] | [16] | [17] | [19]
active: [18] 27.2 µM and 20.7 µM | [19] 26.6 µM

NCc1cccc(C2CCN(C(=O)c3ccc(C#Cc4ccccc4F)o3)CC2)c1
active: [4] 2.81 µM | [17] 17.2 µM | [18] 9.13 µM | [19] 18 µM
not listed: [8] | [12] | [20]
inactive: all other assays above

CCCCCCCCCC(=O)O
not listed: [4] | [8] | [10] | [19] | [20]
inactive: all other assays above

O=C=NCCCCCCN=C=O
not listed: [8] | [11] | [12] | [20]
inactive: all other assays above
